Assay outcomes from PubChem.
CYP2C9 act = CYP2C9 (human) activation | P11712 | recombinant CYP2C9, luciferin-H conversion, luminescence; active compounds read high; factor 1 = untreated enzyme, 0 = blocked | activation factor at 5 µM | actives 1.4% (n = 96,000);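 active = activation factor of 2 or more for CYP2C9 at a 5 µM dose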;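 note: 0 = sulfaphenazole-blocked wells and 1 = vehicle-only wells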
Target sequence (P11712 whole entry, looked up): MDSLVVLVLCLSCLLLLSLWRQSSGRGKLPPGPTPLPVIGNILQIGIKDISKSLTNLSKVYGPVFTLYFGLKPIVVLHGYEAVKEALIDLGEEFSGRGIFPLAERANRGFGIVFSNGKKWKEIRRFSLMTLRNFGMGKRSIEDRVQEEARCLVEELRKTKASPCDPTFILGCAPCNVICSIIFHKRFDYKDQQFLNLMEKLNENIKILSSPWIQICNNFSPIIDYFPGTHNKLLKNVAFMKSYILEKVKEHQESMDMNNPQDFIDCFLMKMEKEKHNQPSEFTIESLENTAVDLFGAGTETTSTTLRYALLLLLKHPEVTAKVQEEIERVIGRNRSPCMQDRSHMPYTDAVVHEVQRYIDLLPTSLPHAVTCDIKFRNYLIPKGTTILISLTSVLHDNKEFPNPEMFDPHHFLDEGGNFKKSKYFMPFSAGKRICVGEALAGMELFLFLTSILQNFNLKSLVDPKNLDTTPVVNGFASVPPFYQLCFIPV
CYP2C9 inh = human CYP2C9 inhibition. CYP2C9 Supersomes, luciferin-H conversion, luminescence. actives 20% (n = 96,000). AID 777. inhibition, % at 5 µM;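 active = blocking of liver enzyme CYP2C9 beyond about 50% at 5 µM, limit read from the data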
PostGolgi ctrl = yeast control strain growth, post-Golgi counter-screen; efflux-deficient yeast background strain, growth absorbance A615, 16 h; inhibition, % at 10 µM; actives 5% (n = 98,000); AID 738
CYP2C19 inh = human CYP2C19 inhibition. P33261. inhibition, % at 5 µM. CYP2C19 Supersomes, luciferin-H EGE luminescence, 30 min. actives 21% (n = 96,000);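 active = CYP2C19 inhibition above a set limit at 5 µM in the primary screen, cut at about 50% in these data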;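 note: plate controls were negative control wells for no effect and 2.5 mM tranylcypromine positive control for full effect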
CYP2C19 activ = increases human CYP2C19 enzyme activity. 96,000 tested, under 10 active. P33261. activation factor at 5 µM. recombinant CYP2C19, luciferin-H EGE luminescence; active compounds read high; 0 = fully inhibited enzyme, 1 = untreated enzyme;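 active = activation factor of at least 2 at 5 µM in the primary screen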;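 note: 0 = wells with 2.5 mM tranylcypromine and 1 = vehicle-only wells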
PostGolgi yeast = growth inhibition of a yeast mutant, post-Golgi transport screen; post-Golgi transport phenotypic cell assay; inhibition, % at 10 µM; actives 0.9% (n = 98,000);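 note: yeast cells grown in 1536-well plates; yeast grown about 18 h at 30C before absorbance read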
* hit, by the source's call; . = not tested or not shown. Sampled rows, rich in hits. Any-hit rate of the full collection: about 32%. Cut-off read from the data, not from the text of the source, unless noted: active = inhibition above about 30%; inactive = the rest.

SMILES	CYP2C9 act	CYP2C9 inh	PostGolgi ctrl	CYP2C19 inh	CYP2C19 activ	PostGolgi yeast
Cc1onc(-c2c(F)cccc2Cl)c1C(=O)Nc1nnc(C2CC2)s1	0.4	63*	11	62*	0.4	-6
CN(c1ccc(C(=O)N2CCCCC2)cc1)S(C)(=O)=O	1.2	-16	19	-13	1.1	-7
CCn1c(CC(=O)Nc2ccc(C)cc2)nnc1SCC(=O)NCc1ccccc1	0.8	21	-1	4	1	-12
COc1ccc(OC)c(C2C(C#N)=C(N)Oc3cc(N)ccc32)c1 (stereo not given)	0.1	92*	5	94*	0.1	-8
c1ccc(NCc2nc(-c3ccccc3)no2)cc1	0.2	76*	32*	87*	0.1	-13
c1csc(-c2nnsc2-c2nc3ccccc3[nH]2)c1	0.7	27	6	73*	0.3	-3
CCOC(=O)C1CCCN(CC(=O)Nc2c(C(=O)OC)[nH]c3ccc(Br)cc23)C1 (stereo not given)	0.4	58*	56*	52*	0.5	1
CCn1c(CS(=O)Cc2ccc(Cl)cc2Cl)nnc1SCc1c(Cl)cccc1Cl (stereo not given)	1.2	-24	8	-11	1.1	15
Cc1ccc(C(C(=O)NC2CCCCC2)N2CCCC2)cc1 (stereo not given)	0.9	6	-9	0	1	-1
COCc1cc(Sc2cccc(Cl)c2Cl)nc(-c2ccccc2)n1	0.8	22	-8	6	0.9	8
COc1ccccc1C(=O)NCC(=O)Nc1ccccc1	0.9	9	3	51*	0.5	-7
Clc1ccc(OCc2nc(-c3ccc(Br)o3)no2)cc1	1.3	-25	12	-12	1.1	3
CC(O)C(=O)N/N=C/c1cccc(Cl)c1Cl (stereo not given)	1.1	-12	12	8	0.9	10
CCO/C(C)=N/n1c2nc3ccccc3nc2c2c(=O)n(Cc3ccccc3Cl)c(C)nc21	0.5	53*	7	23	0.8	0
O=C(c1ccccc1F)N1CCN(CC2CC3C=CC2C3)CC1 (stereo not given)	0.9	6	-1	69*	0.3	6
COC(=O)c1sc(S(=O)(=O)NCc2ccccc2)c(C(=O)OC)c1C	0.4	60*	18	83*	0.2	23
CC(=O)NC1CC2CCCC(C1)N2CC(=O)N1CCCc2ccccc21 (stereo not given)	.	.	2	.	.	20
CN1c2ccccc2Oc2c(c(=O)n(C)c(=O)n2C)C1c1cccc([N+](=O)[O-])c1 (stereo not given)	0.5	54*	9	23	0.8	-7
COc1ccc(NC(=O)C(CCSC)N2C(=O)c3ccccc3C2=O)cc1 (stereo not given)	1.2	-18	4	-38	1.4	1
Cc1cc(C)n(-c2ccc(-n3ccnc3)nn2)n1	0.6	40	0	99*	0	1
Nc1nc2ccc(S(=O)(=O)N3CCCCC3)cc2s1	1.5	-46	14	31	0.7	8
CC1(C)OC(=O)CC1C(=O)NCc1ccccc1 (stereo not given)	1.2	-18	0	-17	1.2	19
O=C(Nc1cccnc1)C1CC(c2ccc(Cl)c(Cl)c2)=NO1 (stereo not given)	0.4	56*	13	94*	0.1	2
Cn1ncc([N+](=O)[O-])c1C(=O)Nc1ccc(-c2nc3ccccc3[nH]2)cc1	0.6	41	-8	62*	0.4	0
CCCc1ccc(OCc2ccc(C(=O)N3CCN(c4ccccn4)CC3)o2)c(OC)c1	0.4	57*	71*	57*	0.4	7
SMILES	CYP2C9 act	CYP2C9 inh	PostGolgi ctrl	CYP2C19 inh	CYP2C19 activ	PostGolgi yeast
C1=C(c2ccc(-c3ccccc3)cc2)Nc2ncnn2C1c1ccco1 (stereo not given)	1	4	20	-2	1	3
CC(=O)N(C)c1ccc(OCC(O)Cn2c3ccc(Cl)cc3c3cc(Cl)ccc32)cc1 (stereo not given)	0.5	54*	57*	31	0.7	73*
Cc1ccc2nc(CSc3nnc(Cc4cccs4)n3C3CCCCC3)cc(=O)n2c1	0.5	52*	39*	71*	0.3	-2
CCOC(=O)N1CCN(C(=O)CSc2nnc(COc3ccc(Cl)cc3)o2)CC1	0.8	24	6	3	1	-7
CCOC(=O)N1CCN(c2nc(C(F)(F)F)nc3c(C)cc(C)cc23)CC1	1.1	-9	6	-7	1.1	0
CCOC(=O)c1c(CC(C)C)csc1NC=O	0.6	36	16	22	0.8	14
